RXFP1 agonist – qHTS Assay for Agonists of the Relaxin Receptor RXFP1. Relaxin receptor 1 (Homo sapiens), Q9HBX9. HEK293T-RXFP1 cAMP TR-FRET, 30 min; response scale: percent of porcine relaxin response, buffer zero. Potency, µM (series often up to 57.5 µM), inactives show at the highest dose activation, actives largely listed as activators. hit rate 0.3% among 370,000. AID 2676, 2010; note: potency is the fitted concentration of half-maximal effect; % is set by controls: 0 for no effect and ±100 for the full control effect; nearly all actives have a fitted effect of over 60% in size
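HEK293 cells stably expressing RXFP1, treated 30 min at 37C with compounds plus PDE4 inhibitor Ro 20174; cAMP measured by HTRF TR-FRET. Normalized to buffer and 29 nM porcine relaxin; EC50 by Hill fit.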
NPSR antagonist – qHTS Assay for Antagonists of the Neuropeptide S Receptor: cAMP Signal Transduction; Q6W5P4; CHO-NPSR cells, cAMP TR-FRET, antagonist mode; Potency, µM (series often up to 38.3 µM), for inactives: top-dose activity change, negative = inhibition, actives largely listed as inhibitors; hit rate 1% among 220,000; AID 1461, 2008; note: potency is the fitted concentration of half-maximal effect; % is set by controls: 0 for no effect and ±100 for the full control effect; nearly all actives have a fitted effect of over 50% in size
RXFP1 antagonist – qHTS Assay for Antagonists of the Relaxin Receptor RXFP1; Relaxin receptor 1 (Homo sapiens), Q9HBX9; HEK293-RXFP1, relaxin-stimulated cAMP HTRF, 30 min; stronger effect = lower value; activity change, negative = inhibition, % at 57.5 µM; hit rate 0.59% among 350,000; AID 1259400, 2018;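 active = activity change of -60% or lower, but not beyond a set lower limit; inconclusive = change between -60% and -40%, or beyond the set limit; inactive = change above -40%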; note: % is set by controls: 0 for no effect and ±100 for the full control effect
TCR act – Activators of T cell receptors: qHTS campaign. 330,000 tested, under 10 active. primary human leukocytes, anti-CD3, IL-2 HTRF, 48 h. Potency, µM (titrated, usually from 9.22 µM), for inactives: at the highest dose activation of IL-2 secretion, usual class: activators; note: % of control where 0% means no effect
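Using a-CD3 beads without co-stimulation, primary human leukocytes were exposed to compounds for 48 hr. An HTRF IL-2 kit measured the cytokine, with europium-to-d2 energy transfer producing emission at 665nm upon 320nm excitation.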
PTHR1 ag – qHTS for PTHR1 Agonists: Primary Screen; hit rate 0.075% among 410,000; Potency, µM (top dose mostly 115 µM), inactives show at the highest dose activation, usual class: activators; HEK293 GP2 PTHR1 cells, GloSensor cAMP luminescence, 1 h; AID 743266, 2014; Parathyroid hormone/parathyroid hormone-related peptide receptor (Homo sapiens), Q03431; note: potency is the fitted concentration of half-maximal effect; nearly all actives have a fitted effect of over 55% in size
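HEK-293-derived GP2 cells expressing PTHR1 and a GloSensor cAMP reporter, 3,000/well, plated overnight, given luciferin plus IBMX (each 0.5 mM as added) for 1 h at 37 °C, then compound for 1 h at 37 °C. Luminescence was read after 15 min at room temperature.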
TSHR antagonist – Antagonists of the Thyroid Stimulating Hormone Receptor: HTS campaign | Thyrotropin receptor (Homo sapiens), P16473 | TSHR-expressing cells, TSH-stimulated cAMP HTRF, 2 h; stronger effect = lower value | activity change, negative = inhibition, % at 11.5 µM | hit rate 0.2% among 330,000;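 active = activity change below a set negative limit, meaning inhibition stronger than a set level, cut at about -70% in these data; inconclusive = activity change between two set negative limits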; note: % is set by controls: 0 for no effect and ±100 for the full control effect
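Read-out is FRET at 665 nm (cryptate excitation 337 nm) from a cryptate-tagged anti-cAMP antibody, competed by cell cAMP against cAMP-d2. Compounds are tested on freshly harvested TSHR cells challenged with 4nM TSH (EC80) for 2 hours at 37 deg C.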
* marks the source's active call; other numbers are inactive results; [ ] = another dose, or the depositor's remark. The entries come from a sample that favours hits as a whole. Unless noted, calls come from the whole dose curve; as a rule, active = well fitted curve in the direction sought with a large enough effect; inconclusive = small, poorly fitted or top-dose-only effect, or another doubt; inactive = no such curve, though single readings can be large; an effect the other way counts as inactive or inconclusive.

How did CCOc1cc(-c2ccc(OC(=O)c3ccccc3)c(OC)c2)cc(=O)c2c(C)oc(C)c12 do in these assays?
RXFP1 agonist: 3%; RXFP1 antagonist: -98*; PTHR1 ag: -8%

How did COc1ccc(O[C@H]2C=C[C@@H](c3ccccc3)O[C@@H]2COC(=O)CC/C(C)=N/O[C@@H](C)CN2CCCCc3nc(C)c(C)cc32)cc1 do in these assays?
RXFP1 agonist: 1%; NPSR antagonist: 16µM*; TSHR antagonist: -2

Results for Oc1ccc(CN2CCc3ccccc3C2)c2cccnc12 ?
RXFP1 agonist: 0%; NPSR antagonist: 4µM*; RXFP1 antagonist: -5; TCR act: 8%; PTHR1 ag: -32%

How did CCc1ccccc1S(=O)(=O)Cc1ccc(C(=O)NCCc2ccc(C)cc2)o1 do in these assays?
RXFP1 agonist: 0%; PTHR1 ag: -21%

Results for CCCc1oc(C(=O)O)cc1CN ?
RXFP1 agonist: 0%; NPSR antagonist: -6%[46.1 µM]; RXFP1 antagonist: -10; PTHR1 ag: 18µM*; TSHR antagonist: 3

How did CCCC(c1nnnn1C1CCCC1)N1CCN(C(=O)c2ccco2)CC1 (centres undefined) do in these assays?
RXFP1 agonist: 2%; NPSR antagonist: 13µM*; RXFP1 antagonist: -6; TCR act: 5%; PTHR1 ag: 8%[57.5 µM]; TSHR antagonist: -7

What do the screens show for `COc1ccc(-c2csc(NC(=O)CSc3nc(SC)ns3)n2)cc1`?
RXFP1 agonist: 0%; NPSR antagonist: -22%; RXFP1 antagonist: -2; TCR act: 3%[46.1 µM]; PTHR1 ag: -42%; TSHR antagonist: -74*

Results for COC(=O)c1cc2sc(C)cc2n1Cc1cccc(OC)c1 ?
RXFP1 agonist: 0%; RXFP1 antagonist: -13; PTHR1 ag: -13%

What do the screens show for `Cc1ccc(S(=O)(=O)NCC(=O)NCc2cc(=O)n(C)c(=O)n2C)cc1C`?
RXFP1 agonist: 6%; RXFP1 antagonist: -100*; TCR act: -4%; PTHR1 ag: -15%; TSHR antagonist: 2

How did Oc1ccc(CN2CCCCC2)c2cccnc12 do in these assays?
RXFP1 agonist: 0%; NPSR antagonist: -11%[46.1 µM]; RXFP1 antagonist: 0; TCR act: 5%[46.1 µM]; PTHR1 ag: inactive; TSHR antagonist: -3

Results for C/C=C1\[C@H]2C=C(C)C[C@]1(N)c1ccc(=O)[nH]c1C2 ?
RXFP1 antagonist: -11

How did O=C1c2ccccc2C(=O)N1CCCCSc1nnnn1-c1ccccc1 do in these assays?
RXFP1 agonist: 2%; NPSR antagonist: inconclusive; RXFP1 antagonist: 4; TCR act: 6%; PTHR1 ag: -12%[57.5 µM]; TSHR antagonist: -72*

What do the screens show for `O=C(Nc1nc(=O)c2ccccc2s1)c1ccc(Cl)cc1`?
RXFP1 agonist: 32µM*; NPSR antagonist: inconclusive; RXFP1 antagonist: 10; TCR act: 5%; PTHR1 ag: -8%; TSHR antagonist: -10

How did Cc1ccc(NC(=O)CCNS(=O)(=O)c2ccc3c(c2)CCCC(=O)N3)cc1 do in these assays?
RXFP1 agonist: -3%; PTHR1 ag: inactive

What do the screens show for `CCc1ccc(NC(=O)C(=O)NCC(c2ccc3c(c2)OCO3)N2CCOCC2)cc1` (centres undefined)?
RXFP1 agonist: 0%; RXFP1 antagonist: -6; PTHR1 ag: 17%

How did CCCN1CCN(CCNC(=O)Nc2cc(C)ccc2C)CC1 do in these assays?
RXFP1 agonist: -1%; RXFP1 antagonist: 14; TCR act: 4%; PTHR1 ag: -21%; TSHR antagonist: 1
